Screens: PubChem BioAssay, National Center for Advancing Translational Sciences (NCATS)
Many of the other results were omitted from the sample, so hits are more common in it than they were.
IL-1B inflam inh = inhibitors of inflammasome signaling (IL-1 beta secretion); AID 743279; THP-1 LPS/ATP IL-1B secretion, AlphaLISA, 16 h; hits give low values; activity change, % at 57.5 µM; 360,000 compounds, 4.7% hits; in the data active = activity change below about -50%; inconclusive = mostly about -30% to -49%
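Secreted IL-1B measured by AlphaLISA bead assay after 16 h compound exposure of THP-1 cells; compounds (final up to 57.5 uM) added 1 h before LPS (250 ng/mL) and ATP (1.25 mM) stimulation; lower signal means less secretion.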
TDP1 cell CPT = growth inhibition of DT40 Tdp1-/-;hTDP1 cells with camptothecin (screen for TDP1 inhibitors). chicken DT40 Tdp1-/-;hTDP1 cells + 20 nM CPT, ATP luminescence, 48 h. Potency, µM (top dose mostly 46.2 µM), without a hit: at the highest dose activity change, negative = growth inhibition, most hits filed as inhibitors. 420,000 compounds, 12% hits; also: potency is read from the fitted curve at half-maximal effect; nearly all actives have a fitted effect of over 55% in size
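Chicken DT40 Tdp1-/- cells stably complemented with human TDP1 were seeded at 400 cells/well in medium containing 20 nM camptothecin, exposed to pin-transferred compounds, and grown at 37 °C for at least 48 hr. Viability was read as ATP luminescence.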
HT1080 IDH1KD tx = kills HT-1080 cells with IDH1 knockdown. HT-1080 IDH1 knockdown viability, ATP luminescence, 48 h. Potency, µM (top dose mostly 46.1 µM), inactives show top-dose activity, negative = toxicity, actives largely listed as cytotoxic. 360,000 compounds, 2% hits. AID 686971;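 also: potency is read from the fitted curve at half-maximal effect; 0% = DMSO wells and -100% = cell-free medium wells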
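IDH1KD HT-1080 cells, 750/well, RPMI + 5% FBS; compound pinned after 2 h settling; 48 h, 37 °C; CellTiter-Glo luminescence; % activity normalised to DMSO and no-cell wells; curves fitted, classed by r2 and efficacy.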
DT40 TDP1 no CPT = qHTS for Inhibitors of human tyrosyl-DNA phosphodiesterase 1 (TDP1): qHTS in cells in absence of CPT | DT40 Tdp1-/- hTDP1 cells, no CPT, ATP luminescence, 48 h | Potency, µM (highest dose often 46.2 µM), without a hit: at the top dose activity change, negative = growth inhibition, usual class: inhibitors | 420,000 compounds, 15% hits | AID 686978, 2013; also: potency is read from the fitted curve at half-maximal effect; nearly all actives have a fitted effect of over 55% in size
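Growth kinetics read by CellTiter-Glo luminescence after ≥48 hr at 37 °C. Cells: DT40 Tdp1-/- stably carrying human TDP1, 400 per well, compound exposure in the absence of CPT (DMSO vehicle).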
HT1080-NT tox = kills 2HG-producing HT-1080-NT fibrosarcoma cells | 360,000 compounds, 1.6% hits | HT-1080-NT fibrosarcoma viability, CellTiter-Glo ATP luminescence, 48 h | Potency, µM (highest dose often 46.1 µM), inactives show at the highest dose activity, negative = less viability, most hits filed as cytotoxic | AID 686970;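 also: NT is the 2HG producing partner of a matched IDH1 knockdown line; potency is read from the fitted curve at half-maximal effect; 0% = DMSO-treated cells and -100% = media-only wells without cells; nearly all actives have a fitted effect of over 55% in size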
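Luminescent CellTiter-Glo readout after 48 hours of compound exposure at 37 degrees C defined viability of HT-1080-NT cells. Activity was normalized to DMSO wells and cell-free media wells; concentration-response curves were fitted and assigned curve classes.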
12-LOX inh = inhibitors of human 12S-lipoxygenase ALOX12; P18054; 580,000 compounds, 1.1% hits; AID 1671190; Potency, µM (titrated, usually from 108 µM), inactives show top-dose activity change, negative = inhibition, usual class: inhibitors; purified 12hLO, xylenol orange hydroperoxide absorbance; also: potency is read from the fitted curve at half-maximal effect
Target sequence (P18054 whole entry, looked up): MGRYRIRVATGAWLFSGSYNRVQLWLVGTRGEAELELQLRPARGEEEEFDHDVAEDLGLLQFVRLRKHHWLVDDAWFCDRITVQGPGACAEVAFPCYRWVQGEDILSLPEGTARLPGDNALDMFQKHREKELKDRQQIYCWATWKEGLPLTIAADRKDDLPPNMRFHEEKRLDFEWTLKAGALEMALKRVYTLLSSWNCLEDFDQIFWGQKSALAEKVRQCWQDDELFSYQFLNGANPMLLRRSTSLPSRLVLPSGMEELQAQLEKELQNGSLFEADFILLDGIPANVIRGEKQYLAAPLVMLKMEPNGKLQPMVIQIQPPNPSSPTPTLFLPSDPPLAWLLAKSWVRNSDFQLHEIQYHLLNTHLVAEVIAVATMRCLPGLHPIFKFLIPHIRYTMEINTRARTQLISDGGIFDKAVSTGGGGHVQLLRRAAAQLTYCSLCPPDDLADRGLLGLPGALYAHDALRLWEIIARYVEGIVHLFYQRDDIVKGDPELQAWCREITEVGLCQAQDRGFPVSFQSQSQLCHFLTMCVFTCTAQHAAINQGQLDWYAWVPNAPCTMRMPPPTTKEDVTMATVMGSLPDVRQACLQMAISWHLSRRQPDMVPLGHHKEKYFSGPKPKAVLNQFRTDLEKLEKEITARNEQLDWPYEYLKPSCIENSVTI
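Purified human 12hLO at 150 nM in 25 mM Hepes, 0.01% Triton X-100, pH 7.0, preincubated 15 min at room temperature with compound. Reaction started with 40 uM arachidonic acid, 30 min at room temperature. Hydroperoxide measured by Fe-xylenol orange, 573/405 nm absorbance ratio.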
* hit, by the source's call; i = inactive; ? = inconclusive; . = no result given; [ ] = another dose, or the depositor's remark. Unless noted, calls follow the shape of the dose curve; as a rule, active = well fitted curve in the direction sought with a large enough effect; inconclusive = small, poorly fitted or top-dose-only effect, or another doubt; inactive = no such curve, though single readings can be large; an effect the other way counts as inactive or inconclusive. Unless noted, % is scaled to controls: 0 for no effect and ±100 for the full control effect.

SMILES | IL-1B inflam inh | TDP1 cell CPT | HT1080 IDH1KD tx | DT40 TDP1 no CPT | HT1080-NT tox | 12-LOX inh
CC(C)C[C@H]1CN([C@@H](Cc2ccccc2)CN2CCC[C@@H]2CN2C(=O)C(=O)NC[C@@H]2Cc2ccccc2)C(=O)C(=O)N1CCc1ccccc1 | -67* | 16µM* | ? | 16µM* | ? | 0%
C=CCc1c(C)nc(C)nc1N/N=C/c1ccc([N+](=O)[O-])cc1 | 37 | ? | 9% | 16µM* | ? | 14%
COc1cc2c(cc1OC)[C@@H]1C(=O)c3ccc4c(c3O[C@@H]1CO2)C=CC(C)(C)O4 | . | 0.15µM* | . | 0.11µM* | . | ?
CC(C)n1c(SCC(=O)N2CCN(c3ccccc3)CC2)nnc1-c1ccco1 | . | . | . | . | . | -5%
C[C@H](c1onc(-c2ccc(Cl)cc2)c1C(=O)O)N(C)C | . | . | . | . | . | -9%[176 µM]
O=C1c2ccccc2C(=O)c2c1cccc2N(CCO)CCO | -10 | -21% | -29% | -29% | ? | 8%
CCCCCCc1cc2cc(-c3nnc(-c4ccccc4O)o3)c(=O)oc2cc1O | 0 | 8.2µM* | 0% | 7.3µM* | -2% | 10%
COc1ccc(CNC(=O)CSc2nc(-c3ccc(OC)cc3)cc(C(F)(F)F)n2)cc1 | . | -20% | . | -17% | . | 0%
N#CCCN(Cc1cccnc1)C(=O)c1sc2cc(F)ccc2c1Cl | 5 | ? | -2% | 15µM* | 0% | -6%
CN1CCN(C(=O)CCN2C(=O)S/C(=C/c3ccc(Cl)cc3)C2=O)CC1 | 0 | 13µM* | 10% | 13µM* | 21% | -9%
Cc1cccc(CCNC(=O)C2CCC(CNS(=O)(=O)c3ccccc3)CC2)c1 (stereo unspecified) | . | -26% | . | ? | . | 4%
CN1/C(=C\C(=O)COC(=O)Cn2nnc(-c3ccccc3)n2)C(C)(C)c2ccccc21 | 8 | 4.1µM* | ? | 3.7µM* | -18% | 0%
COc1cc(OC)cc(C(=O)Nc2ncc3c(n2)CC(c2ccco2)CC3=O)c1 (stereo unspecified) | . | . | . | . | . | 0%
Cc1ccccc1NC(=O)NN | . | . | . | . | . | 37%
O=C(CNC(=O)c1ccccc1)N=Nc1c(O)[nH]c2ccc(Br)cc12 | 48 | ? | -5% | -21% | 3% | ?
O=C(Nc1cccc(-n2cnnn2)c1)C1CCCN(Cc2cccc(C(F)(F)F)c2)C1 (stereo unspecified) | i | 13µM* | 0% | 18µM* | -8% | .
CC(C)CCNC(=O)N1CCCC(c2noc(COc3ccccc3F)n2)C1 (stereo unspecified) | . | . | . | . | . | -2%
O=C1c2c(nc(COc3ccccc3)n2Cc2ccccc2)NCCN1Cc1ccccc1F | . | . | . | . | . | 6%
O=C(NCc1ccc(F)cc1)c1cc(S(=O)(=O)N2CCCCC2)ccc1Cl | 9 | 2% | -1% | 17% | 8% | 0%
O=C(O)C1CC=CCC1C(=O)Nc1ccccc1Cl (stereo unspecified) | 10 | ? | 23% | 23µM* | 12% | 1%
CC1=C(C#N)C(c2cn(-c3ccccc3)nc2-c2cccs2)C(C#N)=C(C)N1 | -90* | -18% | ? | -24% | ? | 14%
Cc1ccc(/C=N/NC(=O)CSc2nnc(-c3ccccc3)n2-c2ccc(Cl)cc2)o1 | -28 | ? | 4% | ? | 0% | -26%
CCOC(=O)c1c(NC(=O)c2ccccc2N(C)S(=O)(=O)c2ccccc2)sc2c1CCCC2 | -9 | ? | 9.2µM* | 21µM* | ? | -2%
CC(C)(C)N(NC(=O)Nc1ccc(Cl)c(Cl)c1)C(=O)c1ccccc1 | -51* | 18µM* | 18µM* | 18µM* | 21µM* | -34%
ON=C1c2ccccc2-c2ccc(Br)cc21 | 0 | 29µM* | 12% | 23µM* | -3% | -7%
SMILES | IL-1B inflam inh | TDP1 cell CPT | HT1080 IDH1KD tx | DT40 TDP1 no CPT | HT1080-NT tox | 12-LOX inh
Cc1ccc2nc(N3C(=O)C(O)=C(C(=O)c4ccco4)C3c3cccs3)sc2c1 (stereo unspecified) | 66 | ? | ? | ? | ? | 18µM*
CCOC(=O)C1CCN(C(=O)Cn2ncc3c4ccccc4n(Cc4ccccc4F)c3c2=O)CC1 | . | 3.3µM* | . | 4.6µM* | . | 0%
CN(Cc1ccccc1)C(=O)c1cc2c(s1)-c1ccc(Cl)cc1SC2 | . | ? | . | 23µM* | . | 18%
COc1ccc(-c2coc3c(C(=O)NCC(C)C)cccc23)c(C)c1 | -22 | ? | ? | ? | ? | -16%
O=C(C1CC(=O)N(c2ccc3c(c2)OCCO3)C1)N1CCN(c2ccccc2O)CC1 (stereo unspecified) | -9 | 21µM* | -1% | ? | -4% | 463%
CC(=O)c1ccc(NC(=O)c2ccc(C)c(S(=O)(=O)N3CCOCC3)c2)cc1 | 20 | 1% | -10% | ? | -20% | -2%
O=C(NCc1cccc(F)c1)c1cccc(NC(=O)c2nsc3ccccc23)c1 | . | 23µM* | . | 23µM* | . | 0%
CC(OC(=O)c1oc2ccccc2c1COc1ccccc1)C(N)=O (stereo unspecified) | 2 | ? | -10% | -19% | 1% | 19%
Cc1cc(C)c2c(N)c(C(=O)N3CCCCCC3)sc2n1 | -17 | 15µM* | 2% | -24% | 8% | -20%
O=C(CN1CCC(C(=O)c2ccc(F)cc2)CC1)Nc1ccccc1Cl | -9 | -26% | -12% | 12µM* | -1% | -17%
O=C(CSCc1ccc(Br)cc1)Nc1ccccc1C(=O)N1CCOCC1 | 6 | ? | 13% | 16µM* | 3% | 467%
Cc1ccc(S(=O)(=O)NCc2ccccc2)cc1C(=O)N(C)CC(=O)Nc1c(Cl)cccc1Cl | -13 | 23µM* | -1% | ? | 0% | ?
CCCn1nc(C(=O)Nc2ccc3nc(SC)sc3c2)c2ccccc2c1=O | . | . | . | . | . | 3%
COC1CCN(C(=O)c2coc(COc3ccc(F)cc3Cl)n2)CC1 | . | . | . | . | . | 22%
